# “And” between values parts separate entries of the source, which are not always exact repeats. Identical values can stand only once. The panel holds about 79,000 compounds, 15% with a hit somewhere; the sample as a whole holds those more often. The source holds several records for some structures; these can differ, active in one and inactive in another. The source made the active and inactive calls. No stated cut-off is given here; in the data, active means growth inhibition above about 70%; inactive means the rest.
# How the values were obtained:
# [1] = NCI Yeast Anticancer Drug Screen. Data for the rad50 strain (AID 155);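 further: 0% = growth of vehicle-only cultures of the same strain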; conditions: S. cerevisiae rad50 strain growth inhibition, stronger effect = higher value
# Summary of the method: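 Growth of the mutant yeast was measured after compound exposure and referenced to vehicle-treated cultures.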
# [2] = NCI Yeast Anticancer Drug Screen. Data for the mec2-1 strain (AID 157); conditions: S. cerevisiae mec2-1 strain, stronger effect = higher value
# Summary of the method: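 Each compound was tested on mec2-1 yeast, a strain altered in DNA damage repair or cell cycle control. Growth inhibition is reported relative to vehicle.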
# [3] = NCI Yeast Anticancer Drug Screen. Data for the sgs1 mgt1 strain (AID 161);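 further: 0% = growth of cultures given vehicle only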; conditions: S. cerevisiae sgs1 mgt1 strain, stronger effect = higher value
# Summary of the method: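 Inhibition of yeast growth, normalised to vehicle-treated controls, is reported for a strain bearing genetic alterations in DNA damage repair.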
# [4] = NCI Yeast Anticancer Drug Screen. Data for the cln2 rad14 strain (AID 165);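 further: 0% = growth equal to vehicle treated cultures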; conditions: S. cerevisiae cln2 rad14 strain, stronger effect = higher value
# Summary of the method: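 Test compounds were added to cln2 rad14 yeast cultures; inhibition of growth was then determined by comparison with vehicle treatment.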
# [5] = NCI Yeast Anticancer Drug Screen. Data for the bub3 strain (AID 167); conditions: S. cerevisiae bub3 mutant strain, stronger effect = higher value
# Summary of the method: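 Whole-cell yeast assay. The mutant strain was incubated with compounds, and growth inhibition was determined by comparison with vehicle-treated cells.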
# [6] = NCI Yeast Anticancer Drug Screen. Data for the mlh1 rad18 strain (AID 175); conditions: S. cerevisiae mlh1 rad18 strain growth inhibition, stronger effect = higher value
# Summary of the method: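 Inhibition values reflect reduced growth of mutant yeast versus vehicle-treated controls following compound exposure; the mutations affect DNA damage repair.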
# [7] = at 5.0 µM (retest, dose inferred, filed as 0.5)
# [8] = at 50.0 µM (retest, dose inferred, filed as 5.0)
SMILES,"growth inhibition [1, 7]","growth inhibition [1, 8]",growth inhibition ([1]; at 50.0 µM),"growth inhibition [2, 7]","growth inhibition [2, 8]",growth inhibition ([2]; at 50.0 µM),"growth inhibition [3, 7]","growth inhibition [3, 8]",growth inhibition ([3]; at 50.0 µM),"growth inhibition [4, 7]","growth inhibition [4, 8]",growth inhibition ([4]; at 50.0 µM),"growth inhibition [5, 7]","growth inhibition [5, 8]",growth inhibition ([5]; at 50.0 µM),"growth inhibition [6, 7]","growth inhibition [6, 8]",growth inhibition ([6]; at 50.0 µM)
CCn1c(-c2c(Cl)cc(O)cc2Cl)cc2c(Cl)cc(O)cc21,64% (inactive),99% (active),98.1% (active),97% (active),99% (active),99% (active),17% (inactive),98% (active),98.5% (active),13% (inactive),98% (active),98.5% (active),11% (inactive),96% (active),98% (active),22% (inactive),94% (active),98.6% (active)
Nc1cc(Cl)c(S(=O)(=O)O)cc1Cl,67% (inactive),98% (active),-16.2% (inactive) and 35.6% (inactive),18% (inactive),98% (active),-1.25% (inactive) and -2.55% (inactive),9% (inactive),96% (active),-1.55% (inactive) and -2.6% (inactive),-7% (inactive),96% (active),-14% (inactive) and 39.3% (inactive),12% (inactive),98% (active),-6.55% (inactive) and 1.75% (inactive),28% (inactive),98% (active),5.2% (inactive) and 30.6% (inactive)
CCCCCCCCCCCC[N+](C)(C)Cc1ccccc1,58% (inactive) and 95% (active),99% (active) and 98% (active),85.7% (active) and 97.7% (active),75% (active) and 93% (active),100% (active) and 98% (active),99.8% (active) and 98.3% (active),91% (active) and 99% (active),100% (active) and 98% (active),98% (active) and 99.4% (active),56% (inactive) and 88% (active),99% (active) and 97% (active),99.4% (active) and 98% (active),57% (inactive) and 92% (active),100% (active) and 98% (active),99.5% (active) and 99.3% (active),81% (active) and 96% (active),99% (active) and 98% (active),99.7% (active) and 98.5% (active)
CC(C)(S)C(N)C(=O)O (configuration not stated),-14% (inactive),4% (inactive),-12.3% (inactive) and -14.5% (inactive) and 21.1% (inactive),1% (inactive),-8% (inactive),-9.15% (inactive) and 2.8% (inactive) and -17.5% (inactive),-2% (inactive),-9% (inactive),-9.7% (inactive) and -11.3% (inactive) and 3% (inactive),4% (inactive),-1% (inactive),-2.5% (inactive) and 45.3% (inactive) and 3.15% (inactive),-9% (inactive),-13% (inactive),-13.6% (inactive) and -0.75% (inactive) and 24.6% (inactive),-3% (inactive),-1% (inactive),6.8% (inactive) and 9.35% (inactive) and 3.55% (inactive)
O=C(C(=Cc1ccccc1)C(=O)c1ccccc1)c1ccccc1,42% (inactive),92% (active),86.5% (active) and 21.2% (inactive),54% (inactive),95% (active),90.5% (active) and 7.7% (inactive),50% (inactive),95% (active),89.5% (active) and 18.9% (inactive),50% (inactive),89% (active),83.8% (active) and -79.9% (inactive),84% (active),96% (active),88% (active) and 51.6% (inactive),69% (inactive),94% (active),87.8% (active) and 20.8% (inactive)
CC(=O)Oc1cccc2cccnc12,99% (active),99% (active),99.2% (active),91% (active),100% (active),99.3% (active),98% (active),100% (active),89.2% (active),88% (active),99% (active),98.8% (active),98% (active),100% (active),99.2% (active),96% (active),99% (active),98.1% (active)
CCCn1cnc2c(SCc3ccc(Cl)cc3)nc(N)nc21,-7% (inactive),21% (inactive),96.9% (active),-5% (inactive),-10% (inactive),97.5% (active),-3% (inactive),16% (inactive),96.2% (active),-32% (inactive),-64% (inactive),92.8% (active),-20% (inactive),7% (inactive),97% (active),-6% (inactive),36% (inactive),98% (active)
c1ccc([P+](CCCCCCCC[P+](c2ccccc2)(c2ccccc2)c2ccccc2)(c2ccccc2)c2ccccc2)cc1,40% (inactive),98% (active),88.5% (active),39% (inactive),99% (active),92% (active),46% (inactive),98% (active),90.9% (active),30% (inactive),95% (active),87.7% (active),46% (inactive),98% (active),91.1% (active),73% (active),97% (active),89.8% (active)
N=C1N(c2ccccc2)C(=S)C(=Nc2ccccc2)N1c1ccccc1,16% (inactive),99% (active),88.5% (active),-4% (inactive),99% (active),90.8% (active),8% (inactive),99% (active),84% (active),9% (inactive),99% (active),82% (active),-33% (inactive),99% (active),84.2% (active),-6% (inactive),99% (active),87.2% (active)
CCCCCCCCOC(=O)c1cc(O)c(O)c(O)c1,49% (inactive),64% (inactive),89.2% (active),46% (inactive),68% (inactive),91.7% (active),59% (inactive),98% (active),93% (active),48% (inactive),98% (active),90% (active),70% (active),97% (active),89.8% (active),44% (inactive),59% (inactive),89.2% (active)
OCC1OC(Sc2ncc[nH]2)C(O)C(O)C1O (configuration not stated),-12% (inactive),4% (inactive),5.1% (inactive) and 4.95% (inactive),-1% (inactive),-10% (inactive),-7.25% (inactive) and -9.95% (inactive),-30% (inactive),-11% (inactive),-4.55% (inactive) and -7.65% (inactive),11% (inactive),3% (inactive),4.15% (inactive) and 44.2% (inactive),0% (inactive),0% (inactive),-1.3% (inactive) and -3.2% (inactive),-18% (inactive),-14% (inactive),-17.8% (inactive) and -16.8% (inactive)
Oc1c(Cl)cc(Cl)c(Cl)c1Cl,-2% (inactive) and 11% (inactive),94% (active) and 98% (active),85.2% (active) and 98.3% (active),8% (inactive) and 14% (inactive),96% (active) and 98% (active),94.3% (active) and 99.6% (active),-3% (inactive) and 3% (inactive),98% (active) and 86% (active),80.5% (active) and 99.3% (active),11% (inactive) and -10% (inactive),98% (active) and 97% (active),89.7% (active) and 98.5% (active),-3% (inactive) and 39% (inactive),85% (active) and 96% (active),88.8% (active) and 99.1% (active),4% (inactive) and 7% (inactive),92% (active) and 96% (active),93.8% (active) and 98.7% (active)
O=[N+]([O-])c1cc2c(cc1S(=O)(=O)O)C1C(C3C2C2(Cl)C(Cl)=C(Cl)C3(Cl)C2(Cl)Cl)C2(Cl)C(Cl)=C(Cl)C1(Cl)C2(Cl)Cl (configuration not stated),-3% (inactive),10% (inactive),66.2% (inactive),-10% (inactive),26% (inactive),69.9% (inactive),22% (inactive),41% (inactive),72.5% (active),34% (inactive),41% (inactive),54.2% (inactive),-1% (inactive),44% (inactive),71.2% (active),8% (inactive),57% (inactive),67.3% (inactive)
CN1CCCc2cc(/C=C\c3ccnc4ccccc34)ccc21,-2% (inactive),94% (active),96% (active),-10% (inactive),97% (active),97.1% (active),-10% (inactive),96% (active),98.3% (active),-6% (inactive),94% (active),93% (active),-7% (inactive),94% (active),96.8% (active),-21% (inactive),96% (active),97.4% (active)

# Reference: PubChem BioAssay (NCI)
